Source: PubChem BioAssay (NCI)
About 83,000 compounds went through this panel and 20% of them were active in at least one assay; those are over-represented in the sample as a whole.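 Note: values are percent growth. 100 is the growth of untreated cells, values between 100 and 0 indicate rising inhibition; between -100 and 0 indicates cell death.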 Unmarked numbers belong to inactive results. The source made the active and inactive calls.

Each compound was assayed on U251 CNS (assay: NCI-60 one-dose screen, 48 h (100 = growth as untreated, 0 = no growth, -100 = all killed)). Conditions: 10 µM unless noted.
Procedure: Growth inhibition of the U251 human tumor cell line is measured as a screen for anti-cancer activity. Cells are grown in 96 well plates and exposed to the test compound for 48 hours. Compounds are tested at a single concentration, which is 10^-5 M for most compounds. The reported endpoint is percent growth (GI% or GIPRCNT), where numbers from 0 - 100% represent growth inhibition, and numbers from -100% - 0 represent cell death. For example, a value of 40 represents 60% growth inhibition. A value of 0 means no net growth occurred over the course of the experiment. A value of -40 indicates 40% of cells at the beginning of the experiment died by the end of the experiment. A value of -100 means all cells are dead at the end of the experiment.
NCI-60 Human Tumor Cell Lines Screen was performed using the standard one-dose NCI protocol, which is described in more detail at https://dtp.cancer.gov/discovery_development/nci-60/default.htm.
Compounds with GIPRCNT values below 10 were considered active. Activity score was based on GIPRCNT using the following formula: […]
Score is 0 for GIPRCNT values of 100 or above, 50 for GIPRCNT values of 0, and 100 for GIPRCNT values of -100.

Row | Compound | growth
1 | N#Cc1ccc(NC(=O)c2ccc3cccnc3c2O)cc1 | 14.6%
2 | CCC1CCc2nc3sc(C(=O)Nc4ccccc4C)c(N)c3cc2C1 (stereo not given) | 42%
3 | COC(=O)[C@H]1[C@H](OC)[C@@H](OC(=O)/C=C/c2ccncc2)CC2CN3CCc4c([nH]c5cc(OC)ccc45)[C@@H]3C[C@@H]21 (stereo not given in full) | 67.1%
4 | C=C1C(=O)O[C@H]2[C@H]1CC/C(Cn1cc(-c3ccccc3C(F)(F)F)nn1)=C\CC[C@@]1(C)O[C@@H]21 | 13.1%
5 | CCCCCCOc1ccc(C2(Cl)c3ccccc3N(C)c3ccccc32)cc1 | -8.78% (active)
6 | CCn1cc(C2NC(=O)c3cc(F)ccc3N2)c2cccc(Cl)c21 (stereo not given) | -14.2% (active)
7 | COc1ccc(/C=C/c2cc(N3CCOCC3)c3cc(F)c(F)cc3n2)cc1OC | 23.5%
8 | CCN(CC)CCSc1c2ccc(Cl)cc2nc2ccc(OC)cc12 | 93%
9 | CCNCc1ccncc1 | 94.9%
10 | CCSc1nnc(Nc2ccc(C(C)C)cc2)s1 | 66%
11 | CCN(C(=O)c1cc2ccccc2[nH]1)[C@H]1CCC[C@@H](NCc2ccc(OC)cc2)C1 | 101%
12 | C=C1C(=O)O[C@H]2[C@H]1CC/C(COC(=O)NCc1cc(OC)c(OC)c(OC)c1)=C\CC[C@@]1(C)O[C@@H]21 | 81.3%
13 | COc1ccc(C2CC(=O)Nc3c2c(C)nn3-c2nc3ccccc3[nH]2)cc1OC (stereo not given) | 84.4%
14 | C[C@]12CC[C@@H]3c4cc(O)c(O)cc4CC[C@H]3[C@@H]1CC[C@@H]2O | 35.8%
15 | COc1ccc(OC)c(-c2ccc(-c3ccccc3N)c3[nH]c4ccccc4c23)c1 | 77.9%
16 | CC(=O)/C=C/c1cc2cc(Cl)ccc2[nH]c1=O | 62.1%
17 | Nc1c(C(=O)c2ccc(F)cc2)sc2nc3c(cc12)CCCC3 | 79.4%
18 | CCN1C(=O)N(CC)C2C1NN=c1s/c(=C\c3cccc(F)c3)c(=O)n12 (stereo not given) | 29.4%
19 | COc1cc(NS(C)(=O)=O)ccc1Nc1c2ccc([N+](=O)[O-])cc2nc2c(C)cccc12 | 0.458% (active)
20 | Cc1ccc2nc(SCn3nnc4ccccc4c3=O)[nH]c2c1 | 103%

Row | Compound | growth
21 | CC1=CNNc2c3ncnc-3ncn21 | 102%
22 | CN1CCN(CCCOc2ccc3nc(Nc4ccc(C(F)(F)F)c(Cl)c4)ccc3c2)CC1 | -62.3% (active)
23 | O=C1NC(Cc2c[nH]c3ccccc23)C(=O)N1Cc1ccc(Cl)cc1 (stereo not given) | 94.1%
24 | C/C(=C\c1csc(C)n1)[C@@H]1C[C@@H]2O[C@]2(C)CCC[C@H](C)[C@H](O)[C@@H](C)C(=O)C(C)(C)[C@@H](O)CC(=O)N1 | -100% (active)
25 | COc1ccc2c(c1)C=CC(C#N)N2C(=O)c1ccccc1 (stereo not given) | 28.6%
26 | O=C1c2ccccc2C(=O)c2c1oc1oc3c(c(=O)c21)c(=O)n(-c1ccccc1)c1ccccc31 | 21.1%
27 | COC(=O)c1ccc2nc(-c3cc4ccccc4n3C)n(CCCCOc3cc4c(cc3OC)C(=O)N3CCC[C@H]3C=N4)c2c1 | 1.02% (active)
28 | O=C1c2ccccc2C(=O)c2c(N=Nc3sc(=O)[nH]c3S)cccc21 | 91.6%
29 | C=CCOc1ccc(/C(O)=C2\C(=O)C(=O)N(c3nccs3)C2c2ccccc2F)cc1 (stereo not given) | 93%
30 | O=C(O)c1ccc(-n2cc(CNc3ccc(C(F)(F)F)cc3)c(-c3ccccc3)n2)cc1 | 81%
31 | O=c1oc2cc(OS(=O)(=O)c3ccc(F)cc3)ccc2c2c1CCCCC2 | 57.6%
32 | CSc1ccccc1C#C/C=C\C#Cc1ccccc1N1CCCCC1=O | 93.6%
33 | O=[N+]([O-])c1c(S(=O)(=O)O)cc2cc(S(=O)(=O)O)ccc2c1[N+](=O)[O-] | 100%
34 | COc1ncc(-c2ccc3ncnc(Nc4cccc(Cl)c4)c3c2)cc1N(S(C)(=O)=O)S(C)(=O)=O | 82.1%
35 | COC(=O)CCCCCCN=Cc1c(O)c(O)c(C(C)C)c2cc(C)c(-c3c(C)cc4c(C(C)C)c(O)c(O)c(C=NCCCCCCC(=O)OC)c4c3O)c(O)c12 | 11.5%
36 | Cc1cc(C(=O)O)c(N)c(C)n1 | 104%
37 | COc1cc(C2C=C(C)N=C3SC=C(C)N32)cc(OC)c1OC (stereo not given) | -75.6% (active)
38 | Nc1c(C(=O)Nc2ccccc2)sc2nc3c(cc12)CCCCC3 | 13.8%
39 | Nc1c(C(=O)Nc2c(Cl)cccc2Cl)sc2nc3c(cc12)CCCCC3 | 66.7%
40 | NC(=O)c1c(NC(=O)c2ccc3c(c2)OCO3)sc2c1CCC(=O)C2 | -9.21% (active)
